Experimental data as given in the supplement of paper PMC6805474.

These compounds were tested on Schistosoma mansoni schistosomula (LE) (assay: XTT viability relative to DMSO control; higher = more viable (less active)). Details: 72 h; 10 µM.
Experimental: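 XTT/PMS was then added for a further 24 h (72 h total) and A450 was read. % viability = (sample - heat-killed control)/(DMSO control - heat-killed control) x 100, from duplicate wells in two independent experiments.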

SMILES | XTT viability [%]
NS(=O)(=O)c1cccc(-c2ccc3ncc(N4CCOCC4)nc3c2)c1 | 116
Nc1nc2ccc(-c3cncc(Oc4ccc(F)cc4)c3)cc2[nH]1 | 111
O=C([C@@H](c1ccc(Cl)cc1)c1cccnc1)N1CCN(c2ccc(C(F)(F)F)cc2)CC1 | 46.8
OCCc1ccc(Nc2nccc(-c3nnc4ccccn34)n2)cc1 | 109
c1cncc(NCc2ccc(-c3cc4ccncc4cc3OC3CCNCC3)s2)c1 | 14.8
CC(=O)Nc1ccc(-c2noc(CC3CCCN(Cc4cccc(F)c4C)C3)n2)cc1 (stereo not given) | 117
COc1cc(-c2cc(-c3ccc(S(C)(=O)=O)cc3)cnc2N)ccc1O | 139
N#Cc1nc(-c2ccccc2)oc1S(=O)(=O)c1ccc(Cl)cc1 | -7.61
Cc1ccc2nc(C)c(-c3ccn(Cc4ccccc4)n3)n2c1 | 95.7
COc1cccn2c(C(=O)N3CCCCC3)c(C(F)(F)F)nc12 | 95.7
CCn1cnc2c(Nc3cc(F)cc(F)c3)nc(C#N)nc21 | 97.7
FC(F)(F)c1cnc(Sc2nnc(-c3ccncc3)o2)c(Cl)c1 | 74
CNc1snc(C)c1C(=O)NCCOc1ccc(OC)cc1 | 91.3
CC1CCCN(C(=O)C(C)Nc2cc(Cl)ccc2N2CCOCC2)C1 (stereo not given) | 137
COc1cc(Br)cc2cc(C(=O)Nc3cccc(C(F)(F)F)c3)c(=O)oc12 | 90.6
N=C(N)c1ccc(OCCCCCOc2ccc(C(=N)N)cc2)cc1 | 81.9
COc1ccc(S(=O)(=O)Nc2ccc(CN3CCN(C(=O)c4cccc(C#N)c4)CC3)cc2)cc1 | 144
Cc1ccc(S(=O)(=O)N2CCN(C(=O)c3cc(-c4ccccc4)[nH]n3)CC2)cc1 | 82.6
Cc1cccnc1NC(=O)c1cccc(OCc2c(C)noc2C)c1 | 114
N=C(N)c1ccc(-c2cc(-c3ccccc3)on2)cc1 | 91.6

SMILES | XTT viability [%]
CCc1ccc([C@@H]2C[C@H](C(F)(F)F)n3ncc(C(=O)NCc4ccc(OC)cc4)c3N2)cc1 | 99.5
Cc1cc(NC(=O)c2ccc(Oc3ccc(Cl)cc3O)o2)no1 | 99.6
Cc1cc(Nc2ccc(C(F)(F)F)cc2)n2ccnc2n1 | 71.7
c1coc(CNc2nc(N3CCCCC3)nc3ccccc23)c1 | 99.5
CN(C)CCNC(=O)N1CCCN(c2ncnc3cc(-c4ccccc4)sc23)CC1 | 106
CNC1C(OC2C(OC3C(O)C(O)C(NC(=N)N)C(O)C3NC(=N)N)OC(C)C2(O)C=O)OC(CO)C(O)C1O (stereo not given) | 93
CCOC(=O)NC(=O)c1ccsc1NC(=O)c1nc2ccccc2s1 | 134
COc1ccc(Nc2ccccc2NC(=O)c2ccc(O)nc2)cc1 | 176
O=C(NCc1ccoc1)N1CCN(Cc2ccc3c(c2)OCO3)CC1 | 76.2
CN1CCN(c2nccc3nc(-c4ccc(F)c(F)c4)[nH]c23)CC1 | 110
COC(=O)c1cccc2oc(-c3cccc(OC)c3NC(=O)c3cc(-c4ccccc4)on3)nc12 | 88.1
CC(C)(C(=O)Nc1ccc(F)cc1)n1cc(-c2ccccc2F)cn1 | 128
COc1ccc(-c2cc(NC(=O)c3ccc(F)cc3Cl)ccc2OC)cc1 | 89.7
CCN(CC)C(=O)N1CCN(C)CC1 | 95.5
c1ccc(-c2cc(N3CCCCC3)c3ccccc3n2)nc1 | 59.9
c1ccc(-c2nc(NC3CCCCC3)cc(C3CC3)n2)nc1 | 16.4
COc1cc(NC(=O)Cc2nn(C)c(=O)c3ccccc23)ccc1Cl | 104
COc1ccc(Cn2cnc3c(-c4ccco4)nc(Cl)nc32)cc1 | 98.6
Nc1nccc2ccc(-c3ccc4nccn4c3)cc12 | 41.1
COC(=O)c1c(NC(=O)c2c(F)c(F)c(F)c(F)c2F)sc2c1CCCCC2 | 0.615
